In all, about 2,400 compounds went through this assay and about 580 (24%) were called active. The list is a sample of the results. A number with no mark means an inactive call.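 Rule for the calls: active = activity change at or above the mean plus 3 SD of buffer wells without dofetilide, per plate; inactive = the rest.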
These molecules were tested against Potassium voltage-gated channel subfamily KQT member 2 (Rattus norvegicus) (UniProt O88943) (assay: rat KCNQ2 channel activation by compounds alone, confirmation, counter-screen for hERG block protector project, cell-based, CHO, FluxOR thallium flux (AID 1942;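 note: normalized value minus buffer-control mean plus three SD of buffer wells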)). Conditions: CHO-KCNQ2 cells, FluxOR thallium flux fluorescence; at 10 µM; hits give high values.
Chain of Potassium voltage-gated channel subfamily KQT member 2 (Rattus norvegicus) (O88943 whole entry, looked up): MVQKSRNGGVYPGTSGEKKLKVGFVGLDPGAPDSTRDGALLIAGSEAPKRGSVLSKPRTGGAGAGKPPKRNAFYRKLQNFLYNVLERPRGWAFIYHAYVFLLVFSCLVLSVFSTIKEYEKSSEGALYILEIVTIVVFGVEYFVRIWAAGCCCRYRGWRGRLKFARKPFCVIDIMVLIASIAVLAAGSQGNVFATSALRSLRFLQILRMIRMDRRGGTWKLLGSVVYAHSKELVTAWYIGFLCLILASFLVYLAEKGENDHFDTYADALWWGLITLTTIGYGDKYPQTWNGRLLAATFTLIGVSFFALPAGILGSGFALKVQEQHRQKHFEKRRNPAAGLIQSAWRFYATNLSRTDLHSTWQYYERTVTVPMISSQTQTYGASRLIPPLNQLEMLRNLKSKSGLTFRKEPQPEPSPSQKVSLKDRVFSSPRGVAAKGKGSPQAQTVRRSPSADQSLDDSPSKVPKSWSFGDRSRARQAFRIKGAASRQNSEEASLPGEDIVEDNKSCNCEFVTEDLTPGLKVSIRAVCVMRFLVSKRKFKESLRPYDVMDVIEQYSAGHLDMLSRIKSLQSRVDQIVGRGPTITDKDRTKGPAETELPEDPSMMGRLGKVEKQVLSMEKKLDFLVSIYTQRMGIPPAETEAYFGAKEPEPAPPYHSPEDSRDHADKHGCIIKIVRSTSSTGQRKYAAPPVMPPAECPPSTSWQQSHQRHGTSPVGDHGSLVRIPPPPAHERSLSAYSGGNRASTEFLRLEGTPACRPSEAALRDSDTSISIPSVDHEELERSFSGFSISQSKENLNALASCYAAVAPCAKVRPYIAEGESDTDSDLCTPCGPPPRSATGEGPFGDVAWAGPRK
Work on `CSc1ccc(CNc2nc3ccccc3n3cnnc23)cc1` yielded an activity change, less the hit threshold of -28.3%. `Cc1cc(C)c2nc(NC(=O)C3CCCO3)sc2c1` (stereo not given) was tested, and the activity change, less the hit threshold was -17%. Work on `C/C(=N\NC(=O)c1ccc(Cl)cc1)c1ccc(Br)s1` yielded an activity change, less the hit threshold of -6.9%. `O=C(Cn1nc(-c2ccccc2)c2ccccc2c1=O)Nc1ccc(O)cc1` showed an activity change, less the hit threshold of -25.7%. `COc1ccc(N2CCN(C(=O)c3ccc(-c4ccccc4)cc3)CC2)cc1` was tested, and the activity change, less the hit threshold was -20%. In the case of `Cc1nc(NCCc2ccc(S(N)(=O)=O)cc2)c2c(C)c(C)sc2n1`, the activity change, less the hit threshold is reported as 0.6% (active). `COc1ccc(OC)c(S(=O)(=O)Nc2ccc(O)c3ccccc23)c1` gave an activity change, less the hit threshold of -22.3%. Molecule `Cn1c(=O)c2c(ncn2CC(=O)OCc2ccccc2)n(C)c1=O` has an activity change, less the hit threshold of -14.2%. For `CCOC(=O)c1sc2nc(C)[nH]c(=S)c2c1C`, the activity change, less the hit threshold was 4.9% (active). In the case of `Cn1cc([N+](=O)[O-])c(C(=O)NCc2cc3cc(Cl)ccc3[nH]2)n1`, the activity change, less the hit threshold is reported as -13.6%. For `CCn1cc(C(=O)NCCN(C)C)c(=O)c2cc(F)c(N3CCN(C)CC3)cc21`, the activity change, less the hit threshold was -23.9%. Work on `CCCCCCc1cc2cc(-c3nnc(-c4ccccc4)o3)c(=O)oc2cc1O` yielded an activity change, less the hit threshold of -23.8%. `Oc1ccc(N=Nc2ccc3c(c2)OCCO3)c2ncccc12` gave an activity change, less the hit threshold of -11.2%. With `Cn1sc(NC(=O)c2cccc(Cl)c2)nc1=O` the activity change, less the hit threshold was -5.4%. In the case of `Cc1ccccc1NC(=O)CN1C(=O)S/C(=C\c2ccc(-c3cc(C(=O)O)ccc3C)o2)C1=O`, the activity change, less the hit threshold is reported as -10.8%. `CC(C)OC(=O)N(C)c1ccc(C(O)(C(F)(F)F)C(F)(F)F)cc1` showed an activity change, less the hit threshold of -9.3%. `Cc1sc2nc[nH]c(=S)c2c1-c1ccccc1` was tested, and the activity change, less the hit threshold was 41.3% (active). `Cc1ccc(NC(=O)c2ccc3c(c2)CCN3S(C)(=O)=O)c(C)c1` gave an activity change, less the hit threshold of -23.2%. Work on `CCN1CCCC(CO)(Cc2ccccc2)C1` (stereo not given) yielded an activity change, less the hit threshold of -9.6%. `Cc1ccc(S(=O)(=O)Nc2c(C)[nH]c(=O)[nH]c2=O)cc1C` was tested, and the activity change, less the hit threshold was -17.9%. `CCOc1cccc(C(=O)Nc2ccc3[nH]ncc3c2)c1` gave an activity change, less the hit threshold of -15.8%. `COc1ccc(N(C(=O)c2ccco2)S(=O)(=O)c2cccs2)cc1` gave an activity change, less the hit threshold of -19.4%. `Cc1ccc(CNS(=O)(=O)c2ccc(C(F)(F)F)cc2)n1C` showed an activity change, less the hit threshold of -26.5%. Molecule `Cc1cc(C(F)(F)F)n(-c2ccc(N)cc2)n1` has an activity change, less the hit threshold of -13.2%. For `COc1ccc(C(=O)c2oc3ccccc3c2N)cc1`, the activity change, less the hit threshold was -8.5%. `CC(=O)c1c(C)[nH]c(-c2ccccc2)nc1=S` was tested, and the activity change, less the hit threshold was -7.7%. Molecule `CCC(NS(=O)(=O)c1ccc(OC)cc1)C(=O)O` (stereo not given) has an activity change, less the hit threshold of -16.1%. `O=C(NNC(=O)c1ccc(Cl)cc1Cl)c1cnccn1` gave an activity change, less the hit threshold of -19.5%. `COC(=O)CNc1nc(Cl)nc(Nc2ccc(C)cc2)n1` was tested, and the activity change, less the hit threshold was -22.2%. `Cc1ccc(NC(=S)NC(=O)c2cncc(Br)c2)cc1Cl` gave an activity change, less the hit threshold of -17.8%. Molecule `COc1ccc(Cn2c(O)cc(=O)[nH]c2=O)cc1` has an activity change, less the hit threshold of -20.5%. With `Cc1nc(NCc2cccnc2)c2c3c(sc2n1)CC(C)CC3` (stereo not given) the activity change, less the hit threshold was 26.7% (active). Work on `COc1ccc(C)cc1S(=O)(=O)NC1CCCCC1` yielded an activity change, less the hit threshold of -6.4%. `Cc1cc([N+](=O)[O-])c(C)cc1-c1ccc(/C=N/NC(=O)Cn2nnnc2N)o1` showed an activity change, less the hit threshold of -10%. In the case of `CC1=[N+]([O-])C(C)(C)C(c2ccc(Br)cc2)=[N+]1[O-]`, the activity change, less the hit threshold is reported as 7.3% (active). For `Cc1cccc(C(=O)CC(=O)c2cc(Cl)ccc2O)c1`, the activity change, less the hit threshold was -14.2%. `CC(=O)C1C(=O)c2c(cccc2[N+](=O)[O-])C1=Nc1ccccc1C` (stereo not given) showed an activity change, less the hit threshold of -21.7%. With `O=C1NC(=S)S/C1=C\c1ccc2ccccc2c1` the activity change, less the hit threshold was 53.3% (active). With `CCc1ccc(S(=O)(=O)NC(=S)NC2CCCCC2)cc1` the activity change, less the hit threshold was 52.3% (active). `Cc1ccc([N+](=O)[O-])c2c1C(N1CC(C)OC(C)C1)C(C)(C)O2` (stereo not given) showed an activity change, less the hit threshold of -14.4%. With `O=C(NC(=S)Nc1cc(C(F)(F)F)ccc1N1CCOCC1)c1ccco1` the activity change, less the hit threshold was -11.4%. With `CCOC(=O)c1c(NC(=O)CN2CCN(C(=O)c3ccco3)CC2)sc2c1CCCC2` the activity change, less the hit threshold was 17.6% (active). `Clc1ccc(N=NN2CCOCC2)cc1` gave an activity change, less the hit threshold of -5.2%. `CCN(C(=O)c1cc2c(=O)[nH]c3ccc(C)cc3c2s1)c1ccccc1F` showed an activity change, less the hit threshold of -7%. `Cc1ccc2cc(CCNC(=O)C(=O)c3c(C)[nH]c4ccccc34)c(=O)[nH]c2c1` gave an activity change, less the hit threshold of -20.7%. Molecule `O=C(NC(=S)Nc1ccccc1N1CCCC1)c1ccc(-c2cccc([N+](=O)[O-])c2)o1` has an activity change, less the hit threshold of -10.1%. With `Cc1cc(C)cc(-n2nnc(C(=O)NCc3ccc4c(c3)OCO4)c2N)c1` the activity change, less the hit threshold was -15.8%. Molecule `O=C(Nc1cccc(Br)c1)C1CCCC1` has an activity change, less the hit threshold of -12.2%. `O=C(O)/C=C/C(=O)Nc1ccc(OC(F)(F)F)cc1` gave an activity change, less the hit threshold of -10.2%. `Cc1ccccc1NC(=S)NC(=O)c1cc(-c2ccccc2)nc2ccccc12` was tested, and the activity change, less the hit threshold was 2% (active). In the case of `Cc1nn(C(=O)CNC(=O)c2ccccc2)c(C)c1C`, the activity change, less the hit threshold is reported as 17.2% (active). Work on `CCN1CCN(C(=O)c2ccc(Cn3c(=O)[nH]c4cc(OC)c(OC)cc4c3=O)cc2)CC1` yielded an activity change, less the hit threshold of -7.7%. With `Cc1csc2c(N3CCCCC3)ncnc12` the activity change, less the hit threshold was 3.5% (active). `COc1ccccc1NC(=O)C(=O)NNC(=O)COc1ccc2ccccc2c1` was tested, and the activity change, less the hit threshold was 93.1% (active). With `CC1CCc2sc(-c3n[nH]c(=S)o3)cc2C1` (stereo not given) the activity change, less the hit threshold was 20.7% (active). `C=CCn1c(=S)[nH]c2cc(-c3ccccc3)sc2c1=O` gave an activity change, less the hit threshold of -4.4%. For `Cc1cc(Br)c(NC(=O)COC(=O)C2CC2C)c(Br)c1` (stereo not given), the activity change, less the hit threshold was 4.5% (active). For `CCOC(=O)C1=C(O)c2ccccc2C(=O)/C1=C\c1ccc(CC)cc1`, the activity change, less the hit threshold was -1.8%. In the case of `COc1cccc(C=NCCCN=Cc2cccc(OC)c2O)c1O`, the activity change, less the hit threshold is reported as 6% (active). For `O=C(CSc1nc(-c2ccccc2)nc2ccc(F)cc12)Nc1cccc(C(=O)O)c1`, the activity change, less the hit threshold was -4.9%. In the case of `CCc1c(C)sc(NC(=O)CN2CCN(C(=O)c3ccco3)CC2)c1C(=O)OC`, the activity change, less the hit threshold is reported as 16.7% (active). `CC(=O)OCC1O[C@@H](O[C@@H]2C[C@H]3C(C)(C)[C@H](OC(C)=O)CC[C@]3(C)[C@H]3CC[C@]45C[C@]4(CC[C@H]5[C@@H](C)C[C@@H](O)[C@H](O)C(C)(C)O)[C@@]32C)[C@H](O)[C@@H](O)[C@@H]1O` (stereo not given in full) was tested, and the activity change, less the hit threshold was 1% (active). Work on `COc1ccc(NC(=O)c2ccc(COCC(F)(F)C(F)F)cc2)cc1` yielded an activity change, less the hit threshold of -19.7%. In the case of `COc1ccccc1CNC(=O)CCCC(=O)n1ncc2cc(C)ccc21`, the activity change, less the hit threshold is reported as -14.9%. For `CCOC(=O)c1c(NS(=O)(=O)c2ccc(Br)cc2)sc2c1CCC2`, the activity change, less the hit threshold was 5.6% (active). With `CCCCN(CCCC)C(=S)NC(=O)c1ccccc1Cl` the activity change, less the hit threshold was 89.6% (active). `CCCn1c(SCN2C(=O)c3ccccc3C2=O)nc2cc(Cl)ccc2c1=O` was tested, and the activity change, less the hit threshold was 21.1% (active). `Cc1cccnc1NC(=O)c1csnn1` was tested, and the activity change, less the hit threshold was -13.6%. In the case of `CCOC(=O)/C(C)=N/NC(=O)c1ccc([N+](=O)[O-])cc1`, the activity change, less the hit threshold is reported as 16.8% (active). `Cc1ccc(/C(O)=C2\C(=O)C(=O)N(Cc3cccnc3)C2c2ccccc2[N+](=O)[O-])cc1` (stereo not given) was tested, and the activity change, less the hit threshold was -16%. `CN(C)CCOC(=O)C1(c2ccccc2)CCCC1` gave an activity change, less the hit threshold of -12.9%. Work on `COc1cc2c(cc1OC)CN(C(=O)c1sccc1C)CC2` yielded an activity change, less the hit threshold of -20.7%. For `O=C(C1CC(=O)N(c2ccc3c(c2)OCCO3)C1)N1CCCC(C(F)(F)F)C1` (stereo not given), the activity change, less the hit threshold was -22.3%. Work on `Cn1ncc2c(NNC(=O)Cc3ccccc3)ncnc21` yielded an activity change, less the hit threshold of -14.4%. In the case of `CCCN(Cc1ccccc1)C(=S)NC(=O)c1ccccc1[N+](=O)[O-]`, the activity change, less the hit threshold is reported as 92.5% (active). `COc1cccc(-c2cc(C(F)(F)F)nc(N3CCCCC3)n2)c1` was tested, and the activity change, less the hit threshold was -10.8%. In the case of `O=C(/C=C/c1ccccc1)c1cc(Br)ccc(=O)c1O`, the activity change, less the hit threshold is reported as 15% (active). Work on `O=C(O)C/C(=C\c1cc(Br)cs1)c1nc2ccccc2o1` yielded an activity change, less the hit threshold of -8.4%. Work on `CC(NS(=O)(=O)c1ccccc1)C(N)=O` (stereo not given) yielded an activity change, less the hit threshold of -21.1%. With `CSc1nc2c(c(=O)[nH]1)C(c1ccc(Cl)cc1)CC(=O)N2` (stereo not given) the activity change, less the hit threshold was -14%. In the case of `CCOc1cc(N2CCCC2)ccc1[N+](=O)[O-]`, the activity change, less the hit threshold is reported as -13.1%. With `COc1cc2c(=O)nc3n(c2cc1OC)C(c1ccccc1)N=C(N)N3` (stereo not given) the activity change, less the hit threshold was -18.8%. With `N#Cc1ccc(-c2nc3ccc(Br)cc3c(=O)n2O)cc1` the activity change, less the hit threshold was 17.3% (active). In the case of `CCOc1ccc(NC(=O)CN(C)C(=O)c2c(-c3c(F)cccc3Cl)noc2C)cc1OCC`, the activity change, less the hit threshold is reported as -16.8%. Work on `CN1C(=O)C2(OCC(C)([N+](=O)[O-])CO2)c2ccccc21` (stereo not given) yielded an activity change, less the hit threshold of -9.8%. In the case of `O=C(c1cncc(Br)c1)N1CCc2ccccc2C1`, the activity change, less the hit threshold is reported as -24.3%. Work on `CSc1nc(C)c2c(n1)N(c1ccc(C(C)C)cc1)CC2` yielded an activity change, less the hit threshold of -17.3%. For `COCCNC(=O)C1CC(=O)N(c2ccc(OC)cc2)C1c1ccc(OC)cc1` (stereo not given), the activity change, less the hit threshold was -16.8%. `O=C(NC(=S)Nc1nc(-c2ccc(Br)cc2)cs1)c1ccco1` was tested, and the activity change, less the hit threshold was -18.5%. `O=C(Cn1cnc2ccccc21)c1ccccc1` was tested, and the activity change, less the hit threshold was -11.5%. `COc1cccc(NC(=S)NC(C)c2ccc(OC)c(OC)c2)c1` (stereo not given) showed an activity change, less the hit threshold of -23.4%. Work on `CCOc1ccc(-c2cccc(NC(=O)c3ccc(Br)o3)c2)nn1` yielded an activity change, less the hit threshold of -30.4%. In the case of `CCn1c(=S)[nH]c2sc3c(c2c1=O)CCCCC3`, the activity change, less the hit threshold is reported as 97.9% (active). For `O=C(O)CN1C(=O)C(=O)N(Cc2ccc(C(F)(F)F)cc2)C1=O`, the activity change, less the hit threshold was -4.3%. In the case of `Cc1ccc(C(C)NC(=S)NC2CCCCC2)cc1C` (stereo not given), the activity change, less the hit threshold is reported as 46.1% (active). Work on `NC(=O)CSc1nc2ccccc2c(=O)n1CCc1ccccc1` yielded an activity change, less the hit threshold of -15.2%. In the case of `Cc1ccc(NC(=O)C(=O)NNC(=O)c2ccccc2C)cc1Cl`, the activity change, less the hit threshold is reported as 90.3% (active). With `Oc1ccc(N2CCN(C(c3cccnc3)c3nnnn3Cc3ccccc3)CC2)cc1` (stereo not given) the activity change, less the hit threshold was -10.2%. In the case of `CSc1nc(C)c(Cc2ccccc2)c(=O)[nH]1`, the activity change, less the hit threshold is reported as -18.7%. For `Cn1c(O)c(N=Nc2nc(-c3ccccc3)cs2)c2ccccc21`, the activity change, less the hit threshold was 67.2% (active).

— PubChem BioAssay AID1942 (Johns Hopkins Ion Channel Center, 2009)
